# From PubChem BioAssay
# Shown are actives, neighbours in structure and some others; about 19% of the full set was active somewhere.
# HT1080NT lethal – kills 2HG-producing HT-1080-NT fibrosarcoma cells | HT-1080-NT fibrosarcoma viability, CellTiter-Glo ATP luminescence, 48 h | Potency, µM (series often up to 46.1 µM), for inactives: at the highest dose activity, negative = less viability, usual class: cytotoxic | 360,000 tested, 1.6% active | AID 686970;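 further: NT is the 2HG producing partner of a matched IDH1 knockdown line; potency means the concentration at half of the fitted maximal effect; 0% = DMSO-treated cells and -100% = media-only wells without cells; nearly all actives have a fitted effect of over 55% in size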
#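 Viability by CellTiter-Glo luminescence after 48 h compound exposure at 37C of HT-1080-NT cells (750/well, RPMI, 5% FBS). % activity scaled between DMSO wells and medium-only wells, then curve-fitted and categorized by curve class.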
# TDP1 cell CPT – growth inhibition of DT40 Tdp1-/-;hTDP1 cells with camptothecin (screen for TDP1 inhibitors) | chicken DT40 Tdp1-/-;hTDP1 cells + 20 nM CPT, ATP luminescence, 48 h | Potency, µM (top dose mostly 46.2 µM), for inactives: at the top dose activity change, negative = growth inhibition, actives largely listed as inhibitors | 420,000 tested, 12% active | AID 686979; further: potency means the concentration at half of the fitted maximal effect; nearly all actives have a fitted effect of over 55% in size
#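 Cell growth measured by CellTiter-Glo luminescence after a minimum 48 h, 37 C compound exposure with 20 nM CPT in Tdp1-knockout DT40 cells stably expressing hTDP1, seeded 400/well; qHTS titration format.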
# DT40 TDP1 no CPT – qHTS for Inhibitors of human tyrosyl-DNA phosphodiesterase 1 (TDP1): qHTS in cells in absence of CPT; DT40 Tdp1-/- hTDP1 cells, no CPT, ATP luminescence, 48 h; Potency, µM (series often up to 46.2 µM), for inactives: at the highest dose activity change, negative = growth inhibition, most hits filed as inhibitors; 420,000 tested, 15% active; AID 686978, 2013; further: potency means the concentration at half of the fitted maximal effect; nearly all actives have a fitted effect of over 55% in size
#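 Readout: luminescence from CellTiter-Glo after 30 min in the dark at RT. Cells: DT40 Tdp1-/- with stable hTDP1, 400/well. Exposure: compounds alone, ≥48 hr, 37 °C.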
# IL1B secr inh – inhibitors of inflammasome signaling (IL-1 beta secretion) | THP-1 LPS/ATP IL-1B secretion, AlphaLISA, 16 h; hits give low values | activity change, % at 57.5 µM | 360,000 tested, 4.7% active; in the data active means activity change below about -50%; inconclusive means mostly about -30% to -49%
#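 Secreted IL-1B measured by AlphaLISA bead assay after 16 h compound exposure of THP-1 cells; compounds (final up to 57.5 uM) added 1 h before LPS (250 ng/mL) and ATP (1.25 mM) stimulation; lower signal means less secretion.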
# HT1080 IDH1KD tx – HT-1080 IDH1 knockdown cell toxicity (counter line). Potency, µM (titrated, usually from 46.1 µM), for the others: top-dose activity, negative = toxicity, actives largely listed as cytotoxic. 360,000 tested, 2% active. HT-1080 IDH1 knockdown viability, ATP luminescence, 48 h;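 further: potency means the concentration at half of the fitted maximal effect; 0% = DMSO wells and -100% = cell-free medium wells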
#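 Assay cells: HT-1080 with IDH1 knockdown, 750 per well, RPMI/5% FBS. Exposure: 48 h at 37 °C following 2 h pre-incubation. Read: CellTiter-Glo luminescence; fitted concentration-response, curve class assigned.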
# * marks the source's active call; other numbers are inactive results; ? = inconclusive; nt = not tested or not shown; ! = repeats disagree; [ ] = remark or other dose. Unless noted, the call rests on the fitted dose curve; in most records, active means well fitted curve in the direction sought with a large enough effect; inconclusive means small, poorly fitted or top-dose-only effect, or another doubt; inactive means no such curve, though single readings can be large; an effect the other way counts as inactive or inconclusive. Unless noted, on the % scale 0 is the no-effect control and ±100 the full control effect.
SMILES,HT1080NT lethal,TDP1 cell CPT,DT40 TDP1 no CPT,IL1B secr inh,HT1080 IDH1KD tx
CCc1cccc(NC(=O)CCc2nc3sc4c(c3c(=O)[nH]2)CCCC4)c1,18%,8.2µM*,10µM*,18,7%
CCCCNc1c(-c2ccc(OC)c(SC3CCCCC3)c2)nc2cnccn12,?,?,?,-70*,?
Cc1nc2ccc(C(=O)N3CCOc4ccc(CN5CCOCC5)cc4C3)cc2nc1C,nt,-5%[9.04 µM],-3%,nt,nt
NC(=O)c1sc2nc3c(cc2c1N)CCC3,2%,-16%,-24%,-10,-1%
O=C(C1CCCC1)N1CCC(CC2CC(c3ccc(Cl)cc3)=NO2)(C(=O)NCC2CCCCC2)CC1 (centres undefined),3%,-23%,-21%,-29,-6%
Cc1nnsc1C(=O)N/N=C/c1ccc2ccccc2c1O,4.1µM*,1µM*,0.82µM*,57,3.7µM*
CC(C)Nc1nc(N)c(C(=O)C23CC4CC(CC(C4)C2)C3)s1,-1%,21µM*,?,24,-4%
OCCN1CCN(c2nc(-c3ccccc3)c3cc(Br)ccc3n2)CC1,?,?,9.2µM*,-79*,23µM*
COc1ccc(-c2nc3scc(CCNS(=O)(=O)c4ccc5c(c4)OCCO5)n3n2)cc1OC,nt,?,21µM*,nt,nt
COc1ccc(-c2c(-c3cc(OC)cc(OC)c3)n(C)c3ccc(-c4ccc(OC)c(F)c4)cc23)cc1,1%,-23%,?,17,-2%
CC1CCCCN1C(=O)c1ccc2c(c1)N(Cc1cccc(Cl)c1)C(=O)c1ccccc1S2=O (centres undefined),nt,?,21µM*,nt,nt
COc1cc(/C=N/NC(=S)NC(C)C)ccc1OCC(=O)Nc1c(C)cc(C)cc1C,-21%,7.3µM*,7.3µM*,28,-21%
O=C(c1cc(C2CC2)nn1-c1ccccc1)N1CCN(Cc2ccccc2F)CC1,-10%,16µM*,23µM*,?,-18%
COc1ccc(OC)c(/C=C/C(=O)OCC(=O)N2CCCC2)c1,9%,-1%,-4%,-9,0%
CCOC(=O)c1cccc(NC(=O)/C=C/c2cccc([N+](=O)[O-])c2)c1,17%,?,?,-10,19%
Cc1cc(N2CCC(C)CC2)nc2ccc(NC(=O)/C=C/c3cccc(Cl)c3)cc12,nt,6.5µM*,4.1µM*,nt,nt
Cc1cnc(C(=O)N2CCN(S(=O)(=O)c3cccc(Br)c3)CC2)cn1,6%,-28%,?,10,7%
COc1ccc(CCNS(=O)(=O)c2cc(-c3cc(C)no3)ccc2OC)cc1OC,nt,-17%,-16%,nt,nt
Cc1cc(C)n(-c2nc(Nc3ccccc3C(F)(F)F)nc(-n3nc(C)cc3C)n2)n1,9.2µM*,16µM*,15µM*,-54*,?
Cc1cc(-c2ccc(S(=O)(=O)Nc3ccccc3C)cc2)on1,nt,5.2µM*,4.6µM*,nt,nt
COc1cccc(C(=O)N(Cc2ccc(C)o2)C2CCS(=O)(=O)C2)c1 (centres undefined),nt,-27%,-22%,nt,nt
O=C(OCC(=O)N1CCN(c2ccccc2)CC1)c1cc(F)c(F)cc1Cl,-6%,-9%,-6%,21,-2%
CCOC(=O)c1c(C2CC2)csc1NC(=O)COC(=O)c1ccc[n+]([O-])c1,1%,-30%,?,-3,1%
CCOc1ccc(CCNC(=O)COC(=O)c2cccc(S(=O)(=O)N3CCCC3)c2)cc1OCC,2%,-8%,-5%,-1,1%
CCn1cc(S(=O)(=O)CC(=O)Nc2ccc(C)cc2)c2ccccc21,5%,-12%,-18%,-15,10%
SMILES,HT1080NT lethal,TDP1 cell CPT,DT40 TDP1 no CPT,IL1B secr inh,HT1080 IDH1KD tx
COc1cccc(CC2(CO)CCCN(Cc3ccc(C)s3)C2)c1 (centres undefined),2%,-18%,?,-6,-14%
CCCCn1c(N)c(N(CCOC)C(=O)c2ccc(C)o2)c(=O)[nH]c1=O,4%,-2%,-2%,16,1%
COc1cccc(-c2n[nH]nc2C2=CC(=O)C[C@H](c3ccc(F)cc3)C2)c1,-6%,?,?,?,-14%
Cc1ccc(C2c3[nH]c4ccccc4c3CCN2C(=O)CSCc2ccc(F)cc2)cc1 (centres undefined),nt,?,23µM*,nt,nt
Cc1ccn2c(Nc3ccc4c(c3)OCO4)c(-c3ccc(C)o3)nc2c1,nt,15µM*,?,nt,nt
O=C(CN1C(=O)CCC1=O)NNc1ccc2ccccc2c1,2.9µM*,-9%,-13%,19,2.3µM*
O=C1CC(=O)Nc2cc(S(=O)(=O)Nc3ccc(F)cc3Cl)ccc2N1,-1%,-4%,-4%,3,0%
CCOc1ccc(C(=O)/C=C/c2cc(OC)c(OC)c(OC)c2)cc1,?,10µM*,8.2µM*,-94*,16µM*
CC(C)NC(=O)/C(C#N)=C/c1ccc(N(C)C)o1,25%,10%,-18%,-6,26%
CC(C)(C)C1CCc2nc(NC(=O)COc3ccccc3[N+](=O)[O-])sc2C1 (centres undefined),nt,16µM*,?,nt,nt
COc1ccc(CNC(=O)c2cccn2-c2nnc(N3CCCCC3)s2)c(OC)c1,nt,?,23µM*,nt,nt
CC1CCN(C(=O)CSc2nc(-c3ccccc3)no2)CC1,nt,-16%,-25%,nt,nt
CCn1cc(CCC(=O)NC2CCCC2)c2ccccc21,?,3%,-8%,-9,13%
CN1CCN(c2nc(-c3ccc(C(C)(C)C)cc3)nc3ccccc23)CC1,-15%,?,21µM*,-16,-15%
CCOc1ccc(/C=N/NC(=O)c2ccccc2C)cc1CN1CC2CC(C1)c1cccc(=O)n1C2 (centres undefined),9%,?,23µM*,28,-12%
COc1cc(NC(=O)c2nn(-c3ccc(F)cc3)c(=O)n(C)c2=O)cc(OC)c1OC,nt,15µM*,10µM*,nt,nt
COc1ccc(/C=N/NC(=O)C2c3ccccc3Oc3ccccc32)c(OC)c1,6%,-6%,-10%,21,7%
O=C1C=C(N2CCOCC2)CCC1,14%,-7%,-9%,0,17%
Cc1ccc2nc(SCC(=O)Nc3cc(C(F)(F)F)ccc3N3CCOCC3)[nH]c2c1,?,0.82µM*,0.82µM*,29,1µM*
COc1ccc(CN(C(=O)c2ccc(OCC(C)C)cc2)C2CCS(=O)(=O)C2)cc1 (centres undefined),nt,12µM*,?,nt,nt
c1ccc(C2Nc3ccccc3-c3nc4ccccc4n32)cc1 (centres undefined),1%,?,?,?,-5%
O=[N+]([O-])c1ccc(Nc2nc(N/N=C/c3cccc(F)c3)nc(N3CCCC3)n2)cc1,-10%,6.5µM*,8.2µM*,?,-12%
COc1ccc(C2C3(C#N)C(N)=NC(OC)(OC)C23C#N)cc1 (centres undefined),-1%,-14%,?,-92*,-11%
Cc1cccc2cc(CN(CCN(C)C)C(=S)Nc3ccccc3)c(=O)[nH]c12,-13%,-30%,?,-15,-20%
